A selection: hits, their analogues and other compounds. The true share with any hit is near 1.7%.
PTHR1 ag: agonists of human PTHR1 parathyroid hormone receptor | Potency, µM (doses to about 115 µM), without a hit: at the top dose activation, actives largely listed as activators | HEK293 GP2 PTHR1 cells, GloSensor cAMP luminescence, 1 h | AID 743266 | 0.075% of 410,000 active; also: nearly all actives have a fitted effect of over 55% in size
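HEK-293-derived GP2 cells expressing PTHR1 and a GloSensor cAMP reporter, 3,000/well, plated overnight, given luciferin plus IBMX (each 0.5 mM as added) for 1 h at 37 °C, then compound for 1 h at 37 °C. Luminescence was read after 15 min at room temperature.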
GLP1R cytotox: cytotoxic in the GLP-1 receptor inverse agonist counter-screen; HEK293 cAMP-luciferase reporter cells, luminescence, 24 h; Potency, µM (titrated, usually from 38.3 µM), inactives show at the top dose activity change, negative = inhibition, usual class: inhibitors; 0.13% of 410,000 active;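 also: loss of luciferase light is scored as toxicity; % is scaled to controls: 0 for no effect and ±100 for the full control effect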
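To flag toxic compounds, the library was rerun on cells for 24 hr at 37 deg C and 5% CO2. Viability-linked luminescence was captured 12 min after adding luciferase detection reagent.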
GLP-1R inv ag: acts as inverse agonist at human GLP-1 receptor; P43220; HEK293 GLP-1R CRE-luciferase, luminescence, 24 h; GLP-1R form is constitutively active; Potency, µM (doses to about 38.3 µM), inactives show top-dose activity change, negative = inhibition, hits mostly inhibitors; 1.6% of 410,000 active; AID 624417; also: % is scaled to controls: 0 for no effect and ±100 for the full control effect; nearly all actives have a fitted effect of over 55% in size
Target sequence (P43220 whole entry, looked up): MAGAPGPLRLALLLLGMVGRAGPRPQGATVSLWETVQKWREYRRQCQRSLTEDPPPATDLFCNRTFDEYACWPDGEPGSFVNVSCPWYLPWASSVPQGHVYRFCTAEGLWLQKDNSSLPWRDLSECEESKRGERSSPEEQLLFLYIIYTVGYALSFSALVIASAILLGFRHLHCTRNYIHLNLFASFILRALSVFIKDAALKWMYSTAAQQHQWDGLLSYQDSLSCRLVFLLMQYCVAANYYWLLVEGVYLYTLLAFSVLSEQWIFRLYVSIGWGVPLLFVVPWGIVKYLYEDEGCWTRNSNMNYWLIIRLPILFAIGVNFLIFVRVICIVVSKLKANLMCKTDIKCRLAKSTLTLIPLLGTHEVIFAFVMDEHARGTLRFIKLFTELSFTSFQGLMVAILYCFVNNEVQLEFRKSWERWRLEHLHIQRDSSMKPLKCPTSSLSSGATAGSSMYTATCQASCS
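Seeding at 200 cells/uL, 12 h culture, 24 hr compound treatment, then luciferase reagent and a luminescence read; cells are HEK293 stably expressing a constitutively active GLP-1R plus cAMP-responsive luciferase.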
GLP-1R agonist: activates the human GLP-1 receptor. HEK293 GLP-1R CRE-luciferase, luminescence, 4-6 h; cells express a hypersensitive GLP-1R form. Potency, µM (series often up to 45.6 µM), for the others: top-dose activation, actives largely listed as activators. 0.007% of 380,000 active; also: % of control where 0% means no effect
* = called active by the depositor; i = inactive; ? = inconclusive; . = not tested or not shown; [ ] = remark or other dose. Calls follow the shape of the dose curve; as a rule, active = well fitted curve in the direction sought with a large enough effect; inconclusive = small, poorly fitted or top-dose-only effect, or another doubt; inactive = no such curve, though single readings can be large; an effect the other way counts as inactive or inconclusive. Potency is read from the fitted curve at half-maximal effect.

SMILES	PTHR1 ag	GLP1R cytotox	GLP-1R inv ag	GLP-1R agonist
Cc1c(Cl)cccc1NC(=O)CCS(=O)(=O)c1cccc2nsnc12	-28%	4%	11%	-1%
COc1cccc(CN2CCN(Cc3cc(OC)c(OC)c(OC)c3)CC2)c1OC	-6%	-1%	16%	0%
CCOc1cc(CNCc2cccs2)cc(Br)c1OCC	9%[57.5 µM]	-10%	10µM*	14%
COc1ccc2[nH]c(S(=O)Cc3ncc(C)c(OC)c3C)nc2n1 (configuration not stated)	.	.	.	-4%
O=C(c1cc(S(=O)(=O)N2CCOCC2)ccc1F)N(CCc1ccccc1)Cc1ccccc1	i	-3%	10µM*	6%
CC(C)(C)c1ccc(C2=NC(C)(C)N(CC(=O)Nc3ccc(F)c(F)c3)C2=O)cc1	-15%	1%	11µM*	.
O=C(O)c1cccc(NC(=S)NC(NC(=O)c2ccco2)C(Cl)(Cl)Cl)c1 (configuration not stated)	-73%	1%	11%	-1%
O=C(Nc1cccc(F)c1)C1CCN(S(=O)(=O)c2ccc3[nH]c4c(c3c2)CCCCC4)CC1	-25%	-7%	?	.
CCN(CC)CC#CCC(O)(c1ccccc1)c1ccccc1	-17%	-19%	?	4%
O=C(C1CC12CCCC2)N1CCC(CO)(Cc2ccccc2Cl)CC1 (configuration not stated)	-23%	0%	10µM*	-2%
COc1cc(OC)c(NC(=O)CCn2cnc3onc(-c4ccc(F)cc4)c3c2=O)cc1Cl	-23%	9%	-2%	.
COC(=O)c1c(-c2ccc(Cl)cc2)noc1N1CCN(c2cc(C)ccc2C)CC1	-83%	0%	11%	.
CC1(C(=O)NCc2cccc(C(F)(F)F)c2)CCN1C1Cc2ccccc2C1 (configuration not stated)	-7%	4%	13µM*	28%
CCOC(=O)c1c(SCC(=O)Nc2nccs2)nc(C)c(C)c1C	i	284%	11%	-1%
N=c1c2c(-c3ccccc3)c(-c3ccccc3)n(Cc3ccccc3)c2ncn1CCCn1ccnc1	-11%[57.5 µM]	10µM*	7.9µM*	-56%
O=C1c2cccc(NCCCNCCO)c2C(=O)c2cccc(NCCCNCCO)c21	-12%	7.9µM*	?	-15%
Nc1ccc(-c2nc3cc(N)ccc3s2)cc1	-39%	19%	?	-21%
Nc1ccc2nc(-c3ccccc3)sc2c1	-7%	126%	8.9µM*	-39%
Cc1ccc(NC(=O)Cn2c(=O)n(Cc3nc(-c4ccccc4)no3)c(=O)c3ccccc32)c(C)c1	-5%	-4%	-3%	.
Cc1cc(C)cc(-n2ccnc2SCC(=O)Nc2ccc3c(c2)OCCO3)c1	-14%[57.5 µM]	13%	?	2%
Cc1ccc(NC(=O)c2cc(S(=O)(=O)NCCc3ccc(Cl)cc3)ccc2F)cc1	-28%	-14%	11µM*	.
COc1ccc2c(c1)CCc1c(C(=O)Nc3c(C)nn(Cc4ccccc4)c3C)noc1-2	-52%	11%	?	5%
CCCCc1ccc(NC(=O)Nc2cccnc2)cc1	i	2%	7.1µM*	-3%
C#C[C@]1(O)CC[C@H]2[C@H]3[C@H](CC[C@@]21C)C1=C(CC(=O)CC1)C[C@@H]3C	.	.	.	-5%
O=C(CN1C(=O)CC(c2ccco2)Sc2ccccc21)Nc1ccc(OC(F)(F)F)cc1 (configuration not stated)	-23%	-2%	-26%	10%
SMILES	PTHR1 ag	GLP1R cytotox	GLP-1R inv ag	GLP-1R agonist
CNCC(O)CN(c1ccccc1)c1ccccc1 (configuration not stated)	13%	-2%	6.3µM*	1%
FC(F)(F)c1ccc(CN2C[C@@H]3C(c4ccc(C(F)(F)F)cc4)C4(c5cccnc5)CC3(C4)[C@H]2c2ccccc2)cc1 (some centres not stated)	-16%	3%	-12%	-3%
COC(=O)C1C(=O)C2=C(CC1C)NC(C)=C(C(=O)OCCOc1ccccc1)C2c1ccc(C)o1 (configuration not stated)	i	-24%	11µM*	10%
COc1cccc(NC(=O)CN(C)C(=O)c2ccc(-c3ccc(Cl)cc3)o2)c1	-17%	8%	?	1%
COc1cccc(-c2nn(C)c3sc(C(=O)NCCCN(C)Cc4ccccc4)cc23)c1	i	?	5.6µM*	0%
Cc1ccc(NC(=S)Nc2ccccn2)c(C)c1	-16%	5µM*	?	10%
O=C(Cc1cccs1)NC1C(=O)N2C(C(=O)[O-])=C(C[n+]3ccccc3)CSC12 (configuration not stated)	.	.	.	-2%
CO/N=C/NC(=O)N1OC[C@@H]2COc3ccc4ccccc4c3[C@@H]21	i	36%	-8%	-2%
Cn1c(Sc2ccc(Br)cc2)c(C=O)c2ccccc21	-18%[57.5 µM]	-20%	4.5µM*	-23%
O=C(N/N=C/c1ccccc1O)NC12CC3CC(CC(C3)C1)C2	-22%	-4%	10µM*	21%
Cc1c(N)nc([C@@H](CC(N)=O)NC[C@H](N)C(N)=O)nc1C(=O)N[C@H](C(=O)N[C@@H](C)[C@@H](O)[C@@H](C)C(=O)N[C@H](C(=O)NCCc1nc(-c2nc(C(=O)NCCCN[C@H](C)c3ccccc3)cs2)cs1)[C@H](C)O)[C@@H](O[C@H]1O[C@@H](CO)[C@H](O)[C@@H](O)[C@H]1O[C@H]1O[C@@H](CO)[C@@H](O)[C@H](OC(N)=O)[C@H]1O)c1cnc[nH]1	.	.	.	-5%
COC(=O)CSc1nc(Cc2ccccc2)nc2ccccc12	-44%	5%	-22%	14%
C#CCN(C[C@@H]1[C@@H](OC(=O)NCc2ccco2)[C@@H](OC(=O)NCc2ccco2)Cn2c(=O)ccc(=O)n21)S(=O)(=O)c1ccc(C)cc1	-88%	?	10µM*	-4%
CC1=NN(/C(=N\c2nnc(C)s2)Nc2ccc(C)cc2)[C@H](c2ccc(C)cc2)S1	-24%[57.5 µM]	-13%	10µM*	-2%
COc1cc(CNCCc2c[nH]c3ccccc23)ccc1OCc1ccccc1F	-19%	7%	7.9µM*	-16%
O=c1n(Cc2ccc(Cl)cc2)c2ccccc2c2nc(-c3ccccc3)nn12	-21%	7%	2%	.
Cc1ccc(S(=O)(=O)N2CCC(N3CCN(C)CC3)CC2)cc1Cl	-3%	29%	2.5µM*	7%
Cc1ccc(Cn2cc(/C=N/Nc3ccc([N+](=O)[O-])cn3)c3ccccc32)cc1	-20%	?	11µM*	8%
Cc1ccc(Cl)c(Cn2cnc3c(cnn3C(C)(C)C)c2=O)c1F	-29%	.	.	23%
CC(C)(C)C(=O)Nc1nc(-c2ccc3c(c2)OCO3)cs1	-39%	6%	10µM*	-4%
COc1ccc(N2CCN(CC(=O)Nc3ccc(C)cc3)CC2)cc1	i	0%	?	9%
Nc1ccc(Cn2ccc3c4c(N)nc(N)nc4ccc32)cc1	-12%	7.9µM*	?	13%
CCOc1cc(NC(C)=O)ccc1C(=O)OC	.	.	.	9%
CCC(C)Oc1cc(-c2ccnc(Nc3cccc(Cl)c3)n2)ccn1 (configuration not stated)	i	8%	11µM*	-10%

High-throughput results deposited in PubChem by National Center for Advancing Translational Sciences (NCATS).
